Measurements as given in PubChem BioAssay (EPA / NIEHS).
Several values for one entry are separate records, joined by “and”; a condition that tells them apart may be missing. Equal entries are not always repeated. Where a structure was tested more than once in an assay, its records may differ in their call. Activity calls are given as the source filed them. Rule for the calls: active = hit-call score of the fitted dose curve at least 0.9, where 1 is the maximum; inactive = score below 0.9.

Read-out: Interleukin-1 alpha (IL1a), IL1A (gene 3552)
Assay: BSK_BE3C_IL1a: BioMAP Diversity Plus: BE3C Assay for Interleukin-1 alpha (IL1a) Biomarker Activity (AID 2283016)
Settings: primary human bronchial epithelial cells; actives raise or lower the signal
In short: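 Human primary bronchial epithelial cells (BE3C system) were dosed with compound and IL-1a measured by ELISA 24 h later. Activity was fitted bidirectionally against DMSO baseline; cytotoxicity was tracked in parallel cultures by SRB total-protein staining.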

Structure (SMILES)	outcome	AC50
CCN(CC)C(=O)N(CC)CC	inactive	–
O=C1OC[C@H](Cc2cccc(O)c2)[C@H]1Cc1cccc(O)c1	inactive	–
CC1(C)C2=CCCC(C)(C)[C@]23CC[C@H]1C3	inactive	–
CS(=O)(=O)OCCCCOS(C)(=O)=O	inactive	–
CC(C)(N=C=O)c1cccc(C(C)(C)N=C=O)c1	inactive	–
CCOC(=O)C(C#N)=C(c1ccccc1)c1ccccc1	inactive	–
CC(=O)c1c(C)c([N+](=O)[O-])c(C(C)(C)C)c([N+](=O)[O-])c1C	inactive	–
CC1(C)CCC[C@]2(C)[C@H]3CCO[C@]3(C)CC[C@@H]12	–	28.7 µM (active) and 29.6 µM (active)
Clc1cc(Cl)c(-c2c(Cl)c(Cl)cc(Cl)c2Cl)cc1Cl	–	1.98 µM (active)

Read-out: Monocyte Chemoattractant Protein-1 (MCP1), CCL2 (gene 6347)
Assay: BSK_3C_MCP1: BioMAP Diversity Plus: 3C Assay for Monocyte Chemoattractant Protein-1 (MCP1) Biomarker Activity (AID 2283017)
Settings: primary human endothelial cells (HUVEC); actives raise or lower the signal
In short: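 Human umbilical vein endothelial cells (3C system) exposed to chemicals for 24 h; MCP-1 quantified by ELISA against the DMSO baseline with bidirectional fitting, and parallel SRB staining used to assess cytotoxicity.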

Structure (SMILES)	outcome	AC50
CCN(CC)C(=O)N(CC)CC	inactive	–
O=C1OC[C@H](Cc2cccc(O)c2)[C@H]1Cc1cccc(O)c1	inactive	–
CC1(C)C2=CCCC(C)(C)[C@]23CC[C@H]1C3	–	30.4 µM (active)
CS(=O)(=O)OCCCCOS(C)(=O)=O	inactive	–
CC(C)(N=C=O)c1cccc(C(C)(C)N=C=O)c1	inactive	–
CCOC(=O)C(C#N)=C(c1ccccc1)c1ccccc1	inactive	–
CC(=O)c1c(C)c([N+](=O)[O-])c(C(C)(C)C)c([N+](=O)[O-])c1C	inactive	–
CC1(C)CCC[C@]2(C)[C@H]3CCO[C@]3(C)CC[C@@H]12	–	26.4 µM (active) and 34.5 µM (active)
Clc1cc(Cl)c(-c2c(Cl)c(Cl)cc(Cl)c2Cl)cc1Cl	–	16 µM (active)

Read-out: Monocyte Chemoattractant Protein-1 (MCP1), CCL2 (gene 6347)
Assay: BSK_4H_MCP1: BioMAP Diversity Plus: 4H Assay for Monocyte Chemoattractant Protein-1 (MCP1) Biomarker Activity (AID 2283018)
Settings: primary human endothelial cells (HUVEC); actives raise or lower the signal
In short: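 Human umbilical vein endothelial cells (4H system) dosed with chemical; MCP-1 measured by ELISA 24 h after dosing. Bidirectional curve fitting against DMSO negative control as baseline; parallel SRB total-protein staining tracks overt cytotoxicity.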

Structure (SMILES)	outcome	AC50
CCN(CC)C(=O)N(CC)CC	inactive	–
O=C1OC[C@H](Cc2cccc(O)c2)[C@H]1Cc1cccc(O)c1	inactive	–
CC1(C)C2=CCCC(C)(C)[C@]23CC[C@H]1C3	inactive	–
CS(=O)(=O)OCCCCOS(C)(=O)=O	inactive	–
CC(C)(N=C=O)c1cccc(C(C)(C)N=C=O)c1	inactive	–
CCOC(=O)C(C#N)=C(c1ccccc1)c1ccccc1	inactive	1 µM (active)
CC(=O)c1c(C)c([N+](=O)[O-])c(C(C)(C)C)c([N+](=O)[O-])c1C	inactive	–
CC1(C)CCC[C@]2(C)[C@H]3CCO[C@]3(C)CC[C@@H]12	inactive	–
Clc1cc(Cl)c(-c2c(Cl)c(Cl)cc(Cl)c2Cl)cc1Cl	–	8.9 µM (active)

Read-out: Human Leukocyte Antigen - DR isotype (HLADR), HLA-DRA (gene 3122)
Assay: BSK_3C_HLADR: BioMAP Diversity Plus: 3C Assay for Human Leukocyte Antigen - DR isotype (HLADR) Biomarker Activity (AID 2283019);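 for outcome: ELISA of cell-surface HLA-DR on HUVEC 24 h after dosing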
Settings: primary human endothelial cells (HUVEC); actives raise or lower the signal
In short: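 HUVEC monoculture, HLA-DR measured by ELISA 24 h after chemical dosing. Fitted bidirectionally against DMSO baseline; parallel SRB staining assessed cytotoxicity, with 3C proliferation read by SRB at 48 h.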

Structure (SMILES)	outcome	AC50
CCN(CC)C(=O)N(CC)CC	inactive	–
O=C1OC[C@H](Cc2cccc(O)c2)[C@H]1Cc1cccc(O)c1	inactive	–
CC1(C)C2=CCCC(C)(C)[C@]23CC[C@H]1C3	–	29.1 µM (active)
CS(=O)(=O)OCCCCOS(C)(=O)=O	inactive	–
CC(C)(N=C=O)c1cccc(C(C)(C)N=C=O)c1	inactive	–
CCOC(=O)C(C#N)=C(c1ccccc1)c1ccccc1	inactive	–
CC(=O)c1c(C)c([N+](=O)[O-])c(C(C)(C)C)c([N+](=O)[O-])c1C	inactive	–
CC1(C)CCC[C@]2(C)[C@H]3CCO[C@]3(C)CC[C@@H]12	–	33.8 µM (active) and 34.7 µM (active)
Clc1cc(Cl)c(-c2c(Cl)c(Cl)cc(Cl)c2Cl)cc1Cl	–	15.2 µM (active)

Read-out: Interleukin-8 (IL8), CXCL8 (gene 3576)
Assay: BSK_3C_IL8: BioMAP Diversity Plus: 3C Assay for Interleukin-8 (IL8) Biomarker Activity (AID 2283020)
Settings: primary human endothelial cells (HUVEC); actives raise or lower the signal
In short: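 Primary human umbilical vein endothelial cells (3C system) were exposed to test chemical for 24 h, then IL-8 was quantified by ELISA. Responses were fitted bidirectionally against DMSO vehicle as baseline.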

Structure (SMILES)	outcome	AC50
CCN(CC)C(=O)N(CC)CC	inactive	–
O=C1OC[C@H](Cc2cccc(O)c2)[C@H]1Cc1cccc(O)c1	inactive	–
CC1(C)C2=CCCC(C)(C)[C@]23CC[C@H]1C3	–	20 µM (active)
CS(=O)(=O)OCCCCOS(C)(=O)=O	inactive	–
CC(C)(N=C=O)c1cccc(C(C)(C)N=C=O)c1	inactive	–
CCOC(=O)C(C#N)=C(c1ccccc1)c1ccccc1	inactive	–
CC(=O)c1c(C)c([N+](=O)[O-])c(C(C)(C)C)c([N+](=O)[O-])c1C	inactive	–
CC1(C)CCC[C@]2(C)[C@H]3CCO[C@]3(C)CC[C@@H]12	–	31.5 µM (active) and 35.4 µM (active)
Clc1cc(Cl)c(-c2c(Cl)c(Cl)cc(Cl)c2Cl)cc1Cl	–	1.98 µM (active)
